The values that follow come from PubChem BioAssay (NCI).

This is part of a sample that, as a whole, favours compounds with a hit. Of some 83,000 tested, about 20% had one in any assay.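 Each cell line was grown in a 96-well plate and treated with one concentration of compound for 48 hours. Values below 10 were considered active.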 A number with no mark means an inactive call. Active and inactive are the calls of the source.

What all share (experiment): NCI-60 one-dose screen, 48 h (100 = growth as untreated, 0 = no growth, -100 = all killed)
The subject of one test is HT29 colon. As to conditions: 10 µM unless noted.
A further test has as its system SNB-75 CNS. As to conditions: 10 µM unless noted.
A further test relates to U251 CNS. The following applies: 10 µM unless noted.
The next test concerns PC-3 prostate. The following applies: 10 µM unless noted.
A further test concerns SK-MEL-5 melanoma. As to conditions: 10 µM unless noted.
The next test deals with UACC-62 melanoma. The following applies: 10 µM unless noted.
The next test concerns LOX IMVI melanoma. As to conditions: 10 µM unless noted.
The test system of another test is SK-MEL-28 melanoma. The following applies: 10 µM.
The test system of the next test is EKVX NSCLC. The following applies: 10 µM unless noted.
The next test relates to SN12C renal. The following applies: 10 µM unless noted.
Another test has as its system UO-31 renal. As to conditions: 10 µM unless noted.
The test system of another test is TK-10 renal. As to conditions: 10 µM unless noted.
The test system of the next test is ACHN renal. The following applies: 10 µM unless noted.
The test system of another test is CAKI-1 renal. As to conditions: 10 µM unless noted.
For the next test, the system named is A498 renal. As to conditions: 10 µM unless noted.
For a further test, the system named is CCRF-CEM leukemia. The following applies: 10 µM unless noted.
In the next test the test system is MOLT-4 leukemia. The following applies: 10 µM unless noted.
The subject of another test is SR leukemia. The following applies: 10 µM unless noted.
The next test has as its system SNB-19 CNS. The following applies: 10 µM unless noted.
The subject of a further test is SK-MEL-2 melanoma. The following applies: 10 µM unless noted.

As for `O=C(/C=C/c1ccccc1)c1ccc(Nc2nc(NCCO)nc(Nc3ccc(Cl)cc3)n2)cc1`, the growth in the test with HT29 colon was 30.2%; in the test on SNB-75 CNS, 69.2%; with U251 CNS it was 23%; in the test with PC-3 prostate it was 77.8%; in the test with SK-MEL-5 melanoma, 80.2%; in the test on UACC-62 melanoma, 78.7%. Moreover, the growth in the test with LOX IMVI melanoma is 30.6%; with SK-MEL-28 melanoma it was 88.2%; with EKVX NSCLC, 74.2%; in the test with SN12C renal, 94.1%; in the test with UO-31 renal, 66.7%; in the test with TK-10 renal it was 98.5%. The growth with ACHN renal is 74.1%; with CAKI-1 renal it was 79.2%; in the test on A498 renal, 88.9%; in the test with CCRF-CEM leukemia, 60.6%; in the test on MOLT-4 leukemia, 74.3%; in the test on SR leukemia, 23.1%.

`COC(=O)/C(CCC=C(C)C)=C1\[C@@H](OC(C)=O)C[C@@]2(C)[C@H]1C[C@@H](O)[C@H]1[C@@]3(C)CC[C@H](NCCCNCCCCNCCCN)[C@@H](C)[C@@H]3CC[C@@]12C`: the growth in the test with HT29 colon is 31.1%; in the test with SNB-19 CNS, 61.8%; in the test with U251 CNS, 71.5%; with PC-3 prostate, 77.3%; with SK-MEL-5 melanoma, 12.6%; in the test with UACC-62 melanoma, 31.9%. Further, the growth is 52.9% with LOX IMVI melanoma; 19.9% with SK-MEL-28 melanoma; 98.1% in the test on SK-MEL-2 melanoma; 66.2% in the test on EKVX NSCLC; 38.2% in the test on SN12C renal; 51.7% in the test on UO-31 renal. Moreover, the growth is 69.4% in the test with TK-10 renal; 42.4% in the test with ACHN renal; 61.9% with CAKI-1 renal; 69.1% in the test with A498 renal; 70.6% with CCRF-CEM leukemia; 65.4% in the test with MOLT-4 leukemia. In addition, the growth in the test on SR leukemia was 42.3%.

On to `COc1cc(C=C2C(=O)N(C)C(=O)N(C)C2=O)cc(CN2CCCCC2)c1O`, for which the growth with HT29 colon was 103%; in the test on SNB-19 CNS, 92.6%; with U251 CNS it was 99.6%; with PC-3 prostate, 105%; in the test on SK-MEL-5 melanoma, 100%; in the test on UACC-62 melanoma, 96.8%. Further, the growth is 98.7% with LOX IMVI melanoma; 102% with SK-MEL-28 melanoma; 102% in the test on SK-MEL-2 melanoma; 104% in the test on EKVX NSCLC; 94% in the test with SN12C renal; 75.4% in the test with UO-31 renal. The growth with TK-10 renal is 103%; in the test on ACHN renal, 95.9%; in the test with CAKI-1 renal, 92.4%; in the test on A498 renal it was 98.7%; in the test with CCRF-CEM leukemia, 109%; with SR leukemia, 94.4%.

On to `CC1=NCC2NC(=O)NC(C)=C12` (stereo not drawn), for which the growth was 108% in the test with HT29 colon; 98.9% in the test on SNB-19 CNS; 103% with U251 CNS; 93.9% with PC-3 prostate; 95.2% with UACC-62 melanoma; 101% with LOX IMVI melanoma. The growth in the test with SK-MEL-28 melanoma is 114%; in the test on SK-MEL-2 melanoma, 101%; in the test on EKVX NSCLC, 100%; in the test on SN12C renal, 99.2%; in the test with UO-31 renal, 83.6%; with TK-10 renal, 95.9%. In addition, the growth in the test on ACHN renal is 109%; in the test on CAKI-1 renal, 92.8%; in the test on CCRF-CEM leukemia, 99.7%; in the test with MOLT-4 leukemia, 107%; in the test on SR leukemia it was 104%.

In the case of `COc1cc(C2CC(c3ccc(Nc4nc(NCCO)nc(N5CCOCC5)n4)cc3)=NN2c2cc(Cl)cc(Cl)c2)cc(OC)c1OC` (stereo not drawn), the growth in the test with SNB-75 CNS was 28.2%; in the test on SNB-19 CNS it was 72.6%; in the test on U251 CNS it was 47.7%; in the test on PC-3 prostate it was 34.1%; with SK-MEL-5 melanoma, 60.1%; in the test with UACC-62 melanoma, 48.6%. Further, the growth is 30.9% in the test with LOX IMVI melanoma; 72.8% in the test on SK-MEL-28 melanoma; 94.7% in the test with SK-MEL-2 melanoma; 55.5% in the test on EKVX NSCLC; 65.5% in the test on SN12C renal; 42% with UO-31 renal. Besides, the growth in the test with TK-10 renal is 93.3%; in the test on ACHN renal, 47.6%; with CAKI-1 renal, 46.4%; in the test on A498 renal it was 52%; with CCRF-CEM leukemia, 48%; in the test on MOLT-4 leukemia, 33.2%. Further, in the test on SR leukemia, the growth was 23.2%.

Turning to `CN1C(=O)N(C)C2C1NN=c1s/c(=C\c3ccc([N+](=O)[O-])cc3)c(=O)n12` (stereo not drawn), the growth in the test with HT29 colon was 25.9%; in the test with U251 CNS it was 69.8%; with PC-3 prostate, 45.8%; in the test on UACC-62 melanoma, 39.4%; in the test on LOX IMVI melanoma, 51.3%; in the test with SK-MEL-28 melanoma, 76.9%. Also, the growth was 64.6% in the test with SK-MEL-2 melanoma; 87.5% with EKVX NSCLC; 88.7% with SN12C renal; 63.5% in the test on UO-31 renal; 95.2% in the test with TK-10 renal; 53.6% with ACHN renal. Further, the growth in the test with CAKI-1 renal was 40.2%; with CCRF-CEM leukemia it was 70.4%; with MOLT-4 leukemia, 64.3%; with SR leukemia, 22%.

As for `O=C(Nc1ccc(F)cc1F)c1cc(Br)ccc1O`, the growth is 27.8% with HT29 colon; 12.1% in the test with SNB-19 CNS; 3.39% (active) in the test on U251 CNS; -8.08% (active) in the test with PC-3 prostate; -19.7% (active) in the test on UACC-62 melanoma; 17% in the test with LOX IMVI melanoma. For the same compound, the growth in the test with SK-MEL-28 melanoma is 16.5%; with SK-MEL-2 melanoma, -27.5% (active); with EKVX NSCLC it was 8.29% (active); with SN12C renal, -7.89% (active); in the test on UO-31 renal it was 1.12% (active); in the test on TK-10 renal, 2.49% (active). Moreover, the growth with CAKI-1 renal is -26.3% (active); with A498 renal, -49.5% (active); in the test with MOLT-4 leukemia, 0.366% (active).

With `CN1C(=O)N(C)C2(c3ccccc3)n3c(s/c(=C\c4ccccc4)c3=O)=NNC12c1ccccc1` (stereo not drawn), the growth in the test on HT29 colon is 95.5%; in the test on SNB-19 CNS it was 98%; in the test with U251 CNS it was 96.4%; with PC-3 prostate, 74.2%; with UACC-62 melanoma, 81.2%; in the test on LOX IMVI melanoma, 86.2%. Besides, the growth in the test with SK-MEL-28 melanoma is 101%; in the test with SK-MEL-2 melanoma, 99.7%; in the test with EKVX NSCLC, 76.1%; with SN12C renal it was 91.3%; with UO-31 renal, 74.9%; with TK-10 renal, 116%. In addition, the growth in the test with ACHN renal was 95%; in the test on CAKI-1 renal it was 84.5%; in the test on MOLT-4 leukemia, 83%; in the test with SR leukemia it was 71.9%.
